In the supplement of paper PMC11732987, “Enantioselective OTUD7B fragment discovery through chemoproteomics screening and high-throughput optimisation” (Communications Chemistry, 2025):

Legend:
Assay in all cases: log2 ratio of Biotin-Ahx-Ub-VS probe labelling (fragment/DMSO); higher = less target engagement (more negative = stronger competition), active = hit call of the paper (q ≤ 0.05, log2 ratio ≤ -1)
Details in all cases: compound concentration: 200 uM; treatment time: 3 h
[1] = biological target: T1, USP19 (UniProt O94966)
T1 sequence (whole entry): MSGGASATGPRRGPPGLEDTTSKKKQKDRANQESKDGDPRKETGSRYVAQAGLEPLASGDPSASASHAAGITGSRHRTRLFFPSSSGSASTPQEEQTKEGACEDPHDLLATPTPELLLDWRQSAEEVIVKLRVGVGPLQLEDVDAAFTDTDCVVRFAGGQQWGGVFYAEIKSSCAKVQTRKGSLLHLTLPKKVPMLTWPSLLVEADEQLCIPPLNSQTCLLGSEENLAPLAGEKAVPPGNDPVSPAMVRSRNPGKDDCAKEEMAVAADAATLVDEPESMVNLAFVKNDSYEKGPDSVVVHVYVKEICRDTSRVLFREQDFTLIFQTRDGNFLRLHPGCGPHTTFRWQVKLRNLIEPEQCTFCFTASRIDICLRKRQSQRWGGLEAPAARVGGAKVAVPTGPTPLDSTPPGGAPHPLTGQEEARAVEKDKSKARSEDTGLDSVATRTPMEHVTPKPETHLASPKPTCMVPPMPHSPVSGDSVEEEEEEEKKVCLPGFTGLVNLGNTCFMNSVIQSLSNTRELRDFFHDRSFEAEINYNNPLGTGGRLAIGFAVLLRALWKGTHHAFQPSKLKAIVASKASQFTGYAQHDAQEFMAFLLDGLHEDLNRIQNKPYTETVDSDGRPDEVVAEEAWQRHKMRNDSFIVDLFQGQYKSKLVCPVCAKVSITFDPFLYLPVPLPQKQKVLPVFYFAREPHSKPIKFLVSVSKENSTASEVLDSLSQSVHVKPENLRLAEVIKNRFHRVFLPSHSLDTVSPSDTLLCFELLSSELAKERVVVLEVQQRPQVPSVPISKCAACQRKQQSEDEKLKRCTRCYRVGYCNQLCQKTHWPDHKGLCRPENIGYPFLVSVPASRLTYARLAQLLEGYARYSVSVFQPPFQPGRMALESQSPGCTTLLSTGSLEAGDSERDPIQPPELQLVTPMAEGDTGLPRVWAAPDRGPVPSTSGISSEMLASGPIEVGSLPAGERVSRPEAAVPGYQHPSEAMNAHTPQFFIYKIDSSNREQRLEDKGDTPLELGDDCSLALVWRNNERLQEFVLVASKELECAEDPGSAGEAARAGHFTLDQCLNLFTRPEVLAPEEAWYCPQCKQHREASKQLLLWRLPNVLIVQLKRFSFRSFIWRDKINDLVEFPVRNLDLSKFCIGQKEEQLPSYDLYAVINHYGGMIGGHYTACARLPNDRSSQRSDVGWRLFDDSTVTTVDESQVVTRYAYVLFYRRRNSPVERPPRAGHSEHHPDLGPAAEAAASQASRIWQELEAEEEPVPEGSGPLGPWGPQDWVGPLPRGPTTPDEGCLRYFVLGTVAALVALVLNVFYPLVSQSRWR
Summary of the method: (§1)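 HEK293T lysate (495 µg per sample, in Tris/CHAPS/IGEPAL buffer with protease inhibitors) was exposed in triplicate for 3 h to fragment at 200 µM or to vehicle, then to Biotin-Ahx-Ub-VS at 0.5 µM final for 1 h. Labelled DUBs were enriched on NeutrAvidin, digested with LysC and trypsin, and analysed by diaPASEF LC-MS/MS. Spectronaut label-free quantities were normalised to the global median, and values are average log2 ratios of fragment over vehicle from an unpaired t-test. Only proteins with ≥2 unique peptides were used.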

[2] = biological target: USP24 (UniProt Q9UPU5)
Sequence of USP24 (Q9UPU5 whole entry): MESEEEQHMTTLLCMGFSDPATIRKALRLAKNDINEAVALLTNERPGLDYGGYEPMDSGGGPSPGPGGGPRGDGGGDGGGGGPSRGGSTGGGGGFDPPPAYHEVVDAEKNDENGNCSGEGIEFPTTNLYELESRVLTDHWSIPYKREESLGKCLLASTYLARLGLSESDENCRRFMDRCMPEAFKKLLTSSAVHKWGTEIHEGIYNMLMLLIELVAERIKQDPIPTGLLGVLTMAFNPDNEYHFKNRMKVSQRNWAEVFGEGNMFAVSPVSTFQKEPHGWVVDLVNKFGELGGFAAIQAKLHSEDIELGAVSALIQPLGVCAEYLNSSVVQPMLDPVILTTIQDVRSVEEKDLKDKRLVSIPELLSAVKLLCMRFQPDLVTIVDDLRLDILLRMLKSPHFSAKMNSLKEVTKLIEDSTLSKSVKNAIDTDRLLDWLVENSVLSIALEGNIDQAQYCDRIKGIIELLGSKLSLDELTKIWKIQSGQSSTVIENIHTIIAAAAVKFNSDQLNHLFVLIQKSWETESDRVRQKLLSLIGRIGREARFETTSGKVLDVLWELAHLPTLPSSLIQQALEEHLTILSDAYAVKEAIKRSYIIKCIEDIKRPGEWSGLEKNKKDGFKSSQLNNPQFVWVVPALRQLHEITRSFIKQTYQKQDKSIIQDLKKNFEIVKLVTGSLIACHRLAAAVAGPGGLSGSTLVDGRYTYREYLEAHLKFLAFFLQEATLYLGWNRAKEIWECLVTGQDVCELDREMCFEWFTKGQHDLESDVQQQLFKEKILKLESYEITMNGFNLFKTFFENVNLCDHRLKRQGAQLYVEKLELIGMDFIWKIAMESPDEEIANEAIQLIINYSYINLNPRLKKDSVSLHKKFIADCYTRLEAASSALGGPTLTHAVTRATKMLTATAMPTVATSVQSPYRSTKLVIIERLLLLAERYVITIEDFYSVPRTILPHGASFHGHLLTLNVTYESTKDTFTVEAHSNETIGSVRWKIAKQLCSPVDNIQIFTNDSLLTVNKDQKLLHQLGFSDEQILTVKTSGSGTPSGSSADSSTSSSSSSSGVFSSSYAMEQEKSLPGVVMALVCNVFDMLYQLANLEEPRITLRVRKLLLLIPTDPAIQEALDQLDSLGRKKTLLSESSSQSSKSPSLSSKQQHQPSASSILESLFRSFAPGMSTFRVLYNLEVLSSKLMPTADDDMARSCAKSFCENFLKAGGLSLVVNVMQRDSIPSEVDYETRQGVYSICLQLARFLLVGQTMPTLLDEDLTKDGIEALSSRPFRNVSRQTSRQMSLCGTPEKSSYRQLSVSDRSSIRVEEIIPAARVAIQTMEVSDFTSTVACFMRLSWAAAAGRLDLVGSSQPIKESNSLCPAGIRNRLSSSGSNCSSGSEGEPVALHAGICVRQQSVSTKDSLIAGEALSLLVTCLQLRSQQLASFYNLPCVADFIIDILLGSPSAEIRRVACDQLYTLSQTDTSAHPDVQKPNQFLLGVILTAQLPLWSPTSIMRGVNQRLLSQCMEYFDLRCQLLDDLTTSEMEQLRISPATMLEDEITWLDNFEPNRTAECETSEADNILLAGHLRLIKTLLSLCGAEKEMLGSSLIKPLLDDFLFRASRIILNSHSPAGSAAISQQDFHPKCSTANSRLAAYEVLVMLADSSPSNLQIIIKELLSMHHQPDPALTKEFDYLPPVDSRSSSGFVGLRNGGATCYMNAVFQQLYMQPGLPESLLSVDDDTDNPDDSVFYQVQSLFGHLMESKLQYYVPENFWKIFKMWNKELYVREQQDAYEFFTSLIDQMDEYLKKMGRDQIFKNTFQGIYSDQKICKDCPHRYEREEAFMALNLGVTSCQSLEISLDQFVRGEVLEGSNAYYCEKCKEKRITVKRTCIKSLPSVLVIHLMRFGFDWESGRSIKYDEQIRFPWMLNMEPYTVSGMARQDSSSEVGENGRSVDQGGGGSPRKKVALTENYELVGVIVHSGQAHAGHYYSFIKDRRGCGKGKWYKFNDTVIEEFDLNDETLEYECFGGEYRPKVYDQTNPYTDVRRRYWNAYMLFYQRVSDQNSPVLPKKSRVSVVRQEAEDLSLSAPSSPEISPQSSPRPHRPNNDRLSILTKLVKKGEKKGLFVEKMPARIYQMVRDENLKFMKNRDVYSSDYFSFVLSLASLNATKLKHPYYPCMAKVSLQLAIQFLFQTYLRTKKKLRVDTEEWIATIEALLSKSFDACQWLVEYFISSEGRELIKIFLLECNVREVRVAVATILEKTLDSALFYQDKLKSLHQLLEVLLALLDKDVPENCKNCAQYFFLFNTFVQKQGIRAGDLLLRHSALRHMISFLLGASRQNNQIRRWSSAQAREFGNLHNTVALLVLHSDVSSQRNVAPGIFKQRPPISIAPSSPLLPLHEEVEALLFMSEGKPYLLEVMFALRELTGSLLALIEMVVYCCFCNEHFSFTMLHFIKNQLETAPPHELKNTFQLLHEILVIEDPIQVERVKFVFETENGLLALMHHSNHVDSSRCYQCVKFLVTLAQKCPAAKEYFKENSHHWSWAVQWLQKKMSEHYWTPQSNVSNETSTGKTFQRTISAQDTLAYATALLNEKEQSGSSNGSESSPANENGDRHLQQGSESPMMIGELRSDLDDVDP
Summary of the method: as §1

[3] = biological target: T2, USP25 (UniProt Q9UHP3)
T2 sequence (whole entry): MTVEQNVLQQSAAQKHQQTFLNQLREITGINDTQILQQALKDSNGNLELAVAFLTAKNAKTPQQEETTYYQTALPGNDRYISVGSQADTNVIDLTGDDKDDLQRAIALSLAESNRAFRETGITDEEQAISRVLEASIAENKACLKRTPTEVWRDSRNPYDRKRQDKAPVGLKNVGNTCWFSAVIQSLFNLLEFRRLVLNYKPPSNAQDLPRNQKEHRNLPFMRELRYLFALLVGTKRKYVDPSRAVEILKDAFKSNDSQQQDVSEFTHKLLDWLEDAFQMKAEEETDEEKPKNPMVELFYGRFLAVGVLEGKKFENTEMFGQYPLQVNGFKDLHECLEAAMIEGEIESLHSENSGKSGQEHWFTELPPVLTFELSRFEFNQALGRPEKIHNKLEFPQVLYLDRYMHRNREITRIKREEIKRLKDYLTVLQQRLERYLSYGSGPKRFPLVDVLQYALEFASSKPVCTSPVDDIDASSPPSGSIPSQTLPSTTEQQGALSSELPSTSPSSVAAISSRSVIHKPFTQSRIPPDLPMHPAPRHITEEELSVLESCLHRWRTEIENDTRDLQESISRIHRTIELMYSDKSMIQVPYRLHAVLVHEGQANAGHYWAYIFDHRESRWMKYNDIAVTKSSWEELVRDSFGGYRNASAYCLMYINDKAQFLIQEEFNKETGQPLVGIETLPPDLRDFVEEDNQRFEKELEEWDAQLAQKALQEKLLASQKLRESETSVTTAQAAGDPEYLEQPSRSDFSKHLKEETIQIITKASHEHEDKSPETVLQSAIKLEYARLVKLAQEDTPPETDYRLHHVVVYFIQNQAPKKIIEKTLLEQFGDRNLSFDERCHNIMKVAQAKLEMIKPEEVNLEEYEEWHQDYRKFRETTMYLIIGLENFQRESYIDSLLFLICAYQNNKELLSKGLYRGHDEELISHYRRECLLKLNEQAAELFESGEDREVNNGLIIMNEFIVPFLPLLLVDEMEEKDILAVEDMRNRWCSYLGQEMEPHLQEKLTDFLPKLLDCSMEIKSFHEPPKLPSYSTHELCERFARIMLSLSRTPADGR
Summary of the method: as §1

[4] = biological target: T3, USP28 (UniProt Q96RU2)
T3 sequence (whole entry): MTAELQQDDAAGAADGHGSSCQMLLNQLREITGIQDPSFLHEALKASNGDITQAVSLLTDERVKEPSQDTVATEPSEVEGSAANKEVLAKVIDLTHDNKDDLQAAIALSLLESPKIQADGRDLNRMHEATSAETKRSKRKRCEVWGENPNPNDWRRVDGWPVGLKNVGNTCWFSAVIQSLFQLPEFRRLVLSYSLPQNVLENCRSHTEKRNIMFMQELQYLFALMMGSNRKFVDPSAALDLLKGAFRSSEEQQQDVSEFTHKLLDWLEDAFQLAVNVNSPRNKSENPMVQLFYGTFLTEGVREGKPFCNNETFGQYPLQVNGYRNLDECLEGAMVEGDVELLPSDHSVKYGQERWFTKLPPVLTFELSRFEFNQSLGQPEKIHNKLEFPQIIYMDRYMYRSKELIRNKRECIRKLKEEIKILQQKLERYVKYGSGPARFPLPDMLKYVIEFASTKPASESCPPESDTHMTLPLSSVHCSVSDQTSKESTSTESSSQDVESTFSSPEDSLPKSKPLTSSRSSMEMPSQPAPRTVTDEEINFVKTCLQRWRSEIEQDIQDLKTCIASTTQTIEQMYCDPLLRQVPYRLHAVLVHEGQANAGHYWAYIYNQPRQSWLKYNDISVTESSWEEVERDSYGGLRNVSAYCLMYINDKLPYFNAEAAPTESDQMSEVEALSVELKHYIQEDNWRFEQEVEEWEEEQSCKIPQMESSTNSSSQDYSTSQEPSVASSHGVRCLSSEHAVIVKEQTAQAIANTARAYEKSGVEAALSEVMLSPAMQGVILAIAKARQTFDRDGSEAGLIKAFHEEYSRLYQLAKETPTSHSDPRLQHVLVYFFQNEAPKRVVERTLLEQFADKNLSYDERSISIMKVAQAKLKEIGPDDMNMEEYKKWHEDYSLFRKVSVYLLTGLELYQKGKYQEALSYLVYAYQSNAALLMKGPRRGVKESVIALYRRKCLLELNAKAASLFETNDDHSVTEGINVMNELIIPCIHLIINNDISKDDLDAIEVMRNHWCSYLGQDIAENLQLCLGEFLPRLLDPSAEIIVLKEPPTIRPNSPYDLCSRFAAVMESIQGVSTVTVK
Summary of the method: as §1

Measured: log2 ratio of Biotin-Ahx-Ub-VS probe labelling

O=C(CCl)NCc1ccc(Cl)cc1
inactive: [1] -0.0819 | [2] -0.0304 | [3] -0.395 | [4] -0.414
